Source: PubChem BioAssay
GDH-TPI counter-1 = GDH-TPI coupling enzyme inhibitors, primary screen, artefact control for M. tuberculosis FBA inhibitor project, biochemical, absorbance, full deck; GDH-TPI coupled enzyme counterscreen, NADH absorbance; inhibition, % at 4.8 µM; 360,000 tested, 1.2% active; in the data active = inhibition above about 30%;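 note: 0% = DMSO wells and 100% = wells lacking the enzyme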
BioA inh = M. tuberculosis BioA enzyme inhibitors, primary screen, biochemical, plate reader, single point, HTS; 7,8-diaminopelargonic acid synthase BioA (Mycobacterium tuberculosis); 360,000 tested, 0.096% active; purified M. tuberculosis BioA enzyme; AID 602481, 2012; inhibition, % at 9.99 µM; in the data active = inhibition above about 40%
FBA Mtb inh = Mtb FBA enzyme inhibitors, primary screen, biochemical, fluorescence, strain H37Rv. Fructose-bisphosphate aldolase (Mycobacterium tuberculosis (strain ATCC 25618 / H37Rv)), …. purified M. tuberculosis FBA, fluorescence read-out. inhibition, % at 1 µM. 360,000 tested, 2.3% active. AID 588726, 2011;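 note: 0% = vehicle and 100% = reference inhibitor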
Target sequence (P9WQA3 whole entry, looked up): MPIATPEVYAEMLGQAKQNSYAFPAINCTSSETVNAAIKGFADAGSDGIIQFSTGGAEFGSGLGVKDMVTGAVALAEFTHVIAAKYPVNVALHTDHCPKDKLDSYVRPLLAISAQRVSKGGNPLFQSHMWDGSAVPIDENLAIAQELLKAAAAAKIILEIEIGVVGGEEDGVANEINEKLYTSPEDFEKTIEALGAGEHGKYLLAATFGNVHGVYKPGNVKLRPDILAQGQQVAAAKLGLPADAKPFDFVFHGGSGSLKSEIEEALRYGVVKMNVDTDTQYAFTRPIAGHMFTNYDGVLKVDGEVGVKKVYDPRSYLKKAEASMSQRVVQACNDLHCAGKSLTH
FadD28 FP inh = inhibitors of FadD28 bisubstrate probe binding, primary screen, biochemical, fluorescence polarization, single point; 360,000 tested, 0.22% active; inhibition, % at 12.5 µM; Mycobacterium tuberculosis FadD28 fatty-acid-AMP ligase; in the data active = inhibition above about 8.5%, passing the limit was not always enough
Mtb hypoxia inh = PubChem AID 1159583 | 300,000 tested, 0.1% active | M. tuberculosis hypoxia-regulated fluorescent reporter, fluorescence | fluorescence inhibition, % (concentration not given with the values); in the data active = fluorescence inhibition mostly above about 23%, no sharp cut-off; inactive = mostly below about 17%
Mtb FBA inh conf = M. tuberculosis aldolase blockers, biochemical, fluorescence, strain H37Rv, confirmation. purified M. tuberculosis FBA, fluorescence read-out. shares compounds with FBA Mtb inh. 5,600 tested, 78% active. inhibition, % at 1 µM;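 note: 0% = vehicle wells and 100% = reference inhibitor wells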
GDH-TPI counter-2 = GDH-TPI coupling enzyme inhibitors, artefact control for M. tuberculosis FBA inhibitor project, biochemical, fluorescence, high throughput; GDH-TPI coupled enzyme counterscreen; inhibition, % at 1 µM; 5,600 tested, 81% active; shares compounds with FBA Mtb inh; AID 652141, 2013; in the data active = inhibition above about 10%
An asterisk follows results filed as active; . = no result given; + = active, no number. Shown are actives, neighbours in structure and some others; about 2.9% of the full set was active somewhere. Cut-off read from the data, not from the text of the source, unless noted: active = inhibition above about 27%; inactive = the rest.

SMILES	GDH-TPI counter-1	BioA inh	FBA Mtb inh	FadD28 FP inh	Mtb hypoxia inh	Mtb FBA inh conf	GDH-TPI counter-2
CC1(C)Cc2c(C#N)c(SCC(=O)c3ccccc3)nc(N3CCOCC3)c2CO1	10	.	4	-2	.	.	.
CNC[C@H]1Oc2c(NS(C)(=O)=O)cccc2C(=O)N([C@@H](C)CO)C[C@H]1C	.	0	.	.	.	.	.
O=C(O)CSc1ncnc2sc(-c3ccccc3)cc12	19	.	6	-4	.	.	.
COc1ccc(C2=CC3=C(Br)C(=O)C(C)(OC(=O)c4ccc(Cl)nc4)C(=O)C3=CO2)cc1 (stereo not given)	.	.	.	.	10	.	.
CON=C/C(C#N)=C/c1cc(C(=O)c2ccccc2)cn1C	.	.	.	.	-4	.	.
Cn1cc(-c2ccc(C(=O)NCc3cccc(Cl)c3)c3occc23)cn1	1	0	42*	-10	.	2	-3
COCC(=O)N(C)C[C@@H]1Oc2ncc(C#Cc3cccnc3)cc2C(=O)N([C@@H](C)CO)C[C@H]1C	.	10	.	.	.	.	.
CC=Cc1ccc2n(c1=O)C[C@H]1[C@H](CO)[C@@H](C(=O)N(C)C)[C@@H]2N1C(=O)c1ccc(F)cc1 (mixture of isomers)	.	-4	.	.	.	.	.
COc1cc(OC)cc(C(=O)N2CCCC(c3nc(-c4ccc(C)o4)no3)C2)c1 (stereo not given)	1	3	31*	-2	-17	2	-6
O=C1OC(c2ccc([N+](=O)[O-])cc2)=N/C1=C/N1CC2CC(C1)c1cccc(=O)n1C2 (stereo not given)	21	.	0	-2	-1	.	.
CC(NC(=O)c1ccccc1NS(C)(=O)=O)c1ccccc1 (stereo not given)	7	2	42*	-2	.	133*	106*
CN(Cc1ccccn1)C(=O)CC1C(=O)NCCN1Cc1cccc(Oc2ccccc2)c1 (stereo not given)	6	.	32*	-2	13	165*	122*
O=C(O)CCN1C(=O)c2ccc(NC(=O)Cc3ccc(Cl)cc3)cc2C1=O	6	.	31*	-3	2	167*	154*
C[C@H](CO)N1C[C@H](C)[C@@H](CN(C)Cc2ccc(Cl)c(Cl)c2)Oc2ccc(NC(=O)C3CC3)cc2C1=O	.	2	.	.	.	.	.
CCN(CC)CCN1C(=O)c2ccccc2NC1c1cccc(F)c1 (stereo not given)	8	-2	51*	-1	-13	27*	21*
CCCN1[C@@H]2Cn3c(ccc(-c4cccc(OC)c4)c3=O)[C@H]1[C@@H](C(=O)NCC)[C@@H]2CO	.	-1	.	.	.	.	.
COc1ccc(/C=C/c2c(-c3cccc(C)c3)oc3ccc(N4CCOCC4)cc23)cc1	27	1	35*	-4	.	103*	98*
CCCOc1ccc(-c2cn3ccccc3n2)cc1	3	.	30*	-2	12	55*	38*
CO[C@H]1CN(C)C(=O)c2cc(NC(=O)c3ccc(F)cc3)ccc2OC[C@@H](C)NC[C@@H]1C	.	1	.	.	.	.	.
C[C@@H]1CN([C@H](C)CO)C(=O)c2cc(NS(C)(=O)=O)ccc2O[C@@H]1CN(C)S(=O)(=O)c1ccc(F)cc1	.	-2	.	.	.	.	.
Cc1ccc(S(=O)(=O)N(C)C[C@@H]2OCCCC[C@H](C)Oc3ccc(NS(=O)(=O)c4cccs4)cc3C(=O)N([C@@H](C)CO)C[C@@H]2C)cc1	.	-5	.	.	.	.	.
Cn1c(=O)cc(Nc2ccccc2)[nH]c1=O	-2	-1	0	-2	11	.	.
Fc1ccccc1-c1nc2ccccc2[nH]1	-3	.	24	-2	9	.	.
CNC(=O)c1[nH]cnc1C(=O)Nc1cccc(OC)c1	8	0	71*	0	.	+	199*
Cc1ccc(S(=O)(=O)c2c(N)n(NC(=O)c3ccccc3C)c3nc4ccccc4nc23)cc1	9	0	39*	-2	2	193*	143*
SMILES	GDH-TPI counter-1	BioA inh	FBA Mtb inh	FadD28 FP inh	Mtb hypoxia inh	Mtb FBA inh conf	GDH-TPI counter-2
CC(=NNC(=O)Cn1nc(C)c(Br)c1C)c1cccs1	.	.	.	.	0	.	.
CC1(C)Oc2ccc3ccc(=O)oc3c2[C@@H](O)[C@H]1O	17	0	69*	1	4	64*	66*
COc1cccc2cc(-c3n[nH]c(=S)n3C)oc12	1	0	42*	-2	-11	1	-4
CC(C)(C)N1C(=O)C2C(c3ccc(Br)cc3)N3C(=O)N(c4cccc(F)c4)C(=O)[C@@]3(C)C2C1=O (stereo not given in full)	.	.	.	.	12	.	.
CCCc1cc(=O)oc2cc(C)cc(OCC(=O)N3CCC(C(N)=O)CC3)c12	19	1	39*	-2	.	85*	81*
COc1cc(C2N(C)C(=O)c3ccccc3N2C)ccc1O (stereo not given)	0	7	76*	-4	14	-5	-7
c1ccc(CNc2cnccn2)cc1	14	3	69*	-3	1	108*	93*
Cc1cc(OCC(=O)NCCCN2CCCC2=O)c2c(C)cc(=O)oc2c1	11	.	103*	0	1	-8	-6
CCN1CCSc2ccc(C(=O)NCc3ccccc3F)cc21	12	-1	87*	-1	6	+	+
C[C@@H]1CN([C@@H](C)CO)C(=O)c2cc(NC(=O)Nc3ccc(F)cc3)ccc2O[C@@H](C)CCCCO[C@H]1CN(C)C(=O)CCCN(C)C	.	-1	.	.	.	.	.
Cc1ccc2c(c1)C(N1CCCC1=O)CC(c1ccco1)N2 (stereo not given)	21	-4	31*	-2	.	6	-2
Nc1nccnc1C(=O)OCC(=O)NC1CCCc2ccccc21 (stereo not given)	5	0	95*	-3	10	110*	97*
Cn1c(O)c(C=NC2CCN(Cc3ccccc3)CC2)c(=O)[nH]c1=O	0	.	-5	-3	12	.	.
Cc1ccc(C(=O)Nn2c(N)c(S(=O)(=O)c3ccc(C)cc3)c3nc4ccccc4nc32)cc1	35*	-3	65*	1	-2	76*	52*
Cc1noc(C)c1NC(=O)Nc1ccc2c(c1)CC(=O)N([C@@H](C)CO)C[C@@H](C)[C@H](CN(C)CC1CCCCC1)O2	.	1	.	.	.	.	.
CCCn1c(=N)c(C#N)cc2c(=O)n3ccccc3nc21	0	.	34*	0	.	75*	68*
O=C(COC(=O)/C=C/c1ccc2c(c1)OCO2)NC1CC1	22	.	14	0	-9	.	.
Fc1cccc(NC(=S)NNc2c3ccccc3nc3ccccc23)c1	10	.	50*	-3	4	187*	132*
NCC[C@@H]1CC[C@@H](NC(=O)Nc2ccc(F)cc2)[C@H](CO)O1	.	-4	.	.	.	.	.
